# Measurements reported in PubChem BioAssay (Tox21).
# Where “and” joins values, the source holds several entries; their conditions need not be identical. Identical values can stand only once. Results filed as inconclusive are left out. A number with no mark means an inactive call. Calls of active or inactive are those of the source. Calls follow the shape of the dose curve; as a rule, active = well fitted curve in the direction sought with a large enough effect in the repeat runs; inconclusive = weak or mixed curves; inactive = no such curve, though single readings can be large; an effect the other way counts as inactive or inconclusive.
# Assay: qHTS RealTime-Glo MT Cell Viability Assay in HEK293 cells - 8 hour (AID 1224887); also: nearly all actives have a fitted effect of over 50% in size; also: potency is read from the fitted curve at half-maximal effect; as to activity change, negative = cytotoxicity: top concentration of the series differs between compounds
# Conditions: RealTime-Glo luminescence; series mostly up to 76.8 µM; activity change, negative = cytotoxicity: at the top concentration
# Method in brief: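 Measured as luminescence from the same continuously cultured HEK293 wells at successive time points (0, 8, 16, 24, 32, 40 h) after compound addition. Reagent present from seeding; dosing at 5 h; incubation 37 C.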
# % is scaled to controls: 0 for no effect and ±100 for the full control effect.
SMILES,"activity change, negative = cytotoxicity",Potency
C=CC(C)(CCC=C(C)C)OC(=O)c1ccccc1N (stereo not given),13.1%,
O=C(N/N=C/c1ccc([N+](=O)[O-])o1)c1cc([N+](=O)[O-])cc([N+](=O)[O-])c1O,16% [at 35.3 µM],
CCc1cnc(C2=NC(C)(C(C)C)C(=O)N2)c(C(=O)O)c1 (stereo not given),,inactive
CCOP(=O)(SC(C)CC)N1CCSC1=O (stereo not given),3.37%,
CCCCCCCCn1sccc1=O,,39 µM (active) and 40.8 µM (active)
CN(C)c1ccc(N=O)cc1,,15.5 µM (active) and 21.9 µM (active)
CC(C)(C)NCC(O)c1cc(Cl)c(N)c(C(F)(F)F)c1 (stereo not given),-3.54% [at 35.3 µM],
Cc1ncc(C[n+]2csc(CCO)c2C)c(N)n1,-1.75%,
CCC1CCC(=O)O1 (stereo not given),4.79%,
CC1(C)CC(=O)CC(C)(C)N1[O],-4.05%,
O=C(O)C(Cl)(Cl)Br,-4.23%,
Nc1ccccc1C(=O)OCCc1ccccc1,,21.9 µM (active)
N#CC1(N=NC2(C#N)CCCCC2)CCCCC1,-4.66%,
CC(C)(C)OOC(C)(C)CCC(C)(C)OOC(C)(C)C,0.688%,
CC(C)(C#N)C(C)(C)C#N,0.0975%,
CCCCNC(=O)OCC#CI,,24.5 µM (active)
Cc1ccc(N)c(C)c1,,inactive
CN1C[C@H](C(=O)N[C@]2(C)O[C@@]3(O)[C@@H]4CCCN4C(=O)[C@H](Cc4ccccc4)N3C2=O)C=C2c3cccc4[nH]cc(c34)C[C@H]21,-27.3% [at 35.3 µM],
COC1=CC(=O)O[C@@H](/C=C/c2ccc3c(c2)OCO3)C1,-7.86%,
CCOC(=O)C1OC1(C)c1ccccc1 (stereo not given),,inactive
c1ccc2c(c1)-c1cccc3cccc-2c13,-3.59%,

# Assay: A CellTox Green Cytotoxicity Assay to monitor cytotoxicity in HEK293 cells - 16 hour (AID 1224888); also: nearly all actives have a fitted effect of over 35% in size; also: potency is read from the fitted curve at half-maximal effect
# Conditions: CellTox Green fluorescence; series mostly up to 76.8 µM; activity change: at the top concentration
# Method in brief: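 Homogeneous no-lysis format: HEK293 cell suspension mixed with CellTox Green reagent, seeded, incubated 5 h at 37 C/5% CO2, then dosed by pintool with compound in DMSO.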
SMILES,activity change,Potency
C=CC(C)(CCC=C(C)C)OC(=O)c1ccccc1N (stereo not given),-0.531%,
O=C(N/N=C/c1ccc([N+](=O)[O-])o1)c1cc([N+](=O)[O-])cc([N+](=O)[O-])c1O,"-15.6% [at 35.3 µM, hits give high values]",
CC(O)CN1CCN(CC(=O)[O-])CCN(CC(=O)[O-])CCN(CC(=O)[O-])CC1.[Gd+3] (stereo not given),"2.18% [at 35.3 µM, hits give high values]",
CCc1cnc(C2=NC(C)(C(C)C)C(=O)N2)c(C(=O)O)c1 (stereo not given),,inactive
CCOP(=O)(SC(C)CC)N1CCSC1=O (stereo not given),-13.3%,
CCCCCCCCn1sccc1=O,,51.3 µM (active)
C1CS1,-10.1%,
CN(C)c1ccc(N=O)cc1,,inactive
CC(C)(C)NCC(O)c1cc(Cl)c(N)c(C(F)(F)F)c1 (stereo not given),"3.81% [at 35.3 µM, hits give high values]",
Cc1ncc(C[n+]2csc(CCO)c2C)c(N)n1,-5.41%,
CCC1CCC(=O)O1 (stereo not given),-1.44%,
CC1(C)CC(=O)CC(C)(C)N1[O],-2.5%,
CC1(C)[C@H](C(=O)O[C@H](C#N)c2cccc(Oc3ccccc3)c2)[C@@H]1C=C(Br)Br,,inactive
CN1CC[C@]23c4c5ccc(O)c4O[C@H]2[C@@H](O)CC[C@H]3[C@H]1C5,-3.28%,
C[C@H]1O[C@H](OC2[C@@H](O)[C@@H](O)C(O)[C@H](O)[C@H]2O)[C@@H](N)C[C@@H]1N=C(N)C(=O)O (stereo not given in full),0.605%,
CC(C)c1ccc(OP(=O)(Oc2ccc(C(C)C)cc2)Oc2ccc(C(C)C)cc2)cc1,,inactive
CCOP(=O)(O)C(N)=O,7.33%,
SCc1ccccc1,-0.141%,
N#CC1(N=NC2(C#N)CCCCC2)CCCCC1,0.0256%,

SMILES,activity change,Potency
CC(C)(C)OOC(C)(C)CCC(C)(C)OOC(C)(C)C,1.8%,
CC(C)(C#N)C(C)(C)C#N,-23%,
CCCCNC(=O)OCC#CI,28%,
Cc1cnc(C2=NC(C)(C(C)C)C(=O)N2)c(C(=O)O)c1 (stereo not given),-1.39%,
O=C(N[C@H]1CN2CCC1CC2)c1ccc2c(c1)OCCO2,-11.2%,
O=C1NC(=O)C(=O)C(=O)N1,-5.48%,
Cc1ccc(N)c(C)c1,,inactive
CCOP(=S)(S)OCC,-0.0376%,
CCC[N+](CCC)(CCC)CCC,1.31%,
C=CCOCC1CO1 (stereo not given),-5.98%,
CN1C[C@H](C(=O)N[C@]2(C)O[C@@]3(O)[C@@H]4CCCN4C(=O)[C@H](Cc4ccccc4)N3C2=O)C=C2c3cccc4[nH]cc(c34)C[C@H]21,"17.6% [at 35.3 µM, hits give high values]",
COC(=O)C1(O)c2ccccc2-c2ccccc21,-13.1%,
CNC(=O)Oc1cccc(N=CN(C)C)c1,-9.29%,
Cc1cccc(C)c1NC1=NCCCS1,"-0.608% [at 35.3 µM, hits give high values]",
CC(CC(C(N)=O)(c1ccccc1)c1ccccc1)N(C)C (stereo not given),"4.19% [at 35.3 µM, hits give high values]",
COC1=CC(=O)O[C@@H](/C=C/c2ccc3c(c2)OCO3)C1,-9.36%,
CCOC(=O)C1OC1(C)c1ccccc1 (stereo not given),-0.945%,
c1ccc2c(c1)-c1cccc3cccc-2c13,,inactive

# Assay: qHTS RealTime-Glo MT Cell Viability Assay in HepG2 cells - 0 hour (AID 1224889); also: nearly all actives have a fitted effect of over 50% in size
# Conditions: RealTime-Glo luminescence; series mostly up to 76.8 µM; activity change, negative = cytotoxicity: at the top concentration
# Method in brief: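 Cells + NanoLuc/prosubstrate dispensed (600 cells/well) → 5 h at 37 C/5% CO2 → compounds in DMSO transferred → 40 h incubation at 37 C, luminescence read at 0, 8, 16, 24, 32, 40 h.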
SMILES,"activity change, negative = cytotoxicity",outcome
C=CC(C)(CCC=C(C)C)OC(=O)c1ccccc1N (stereo not given),-0.194%,
O=C(N/N=C/c1ccc([N+](=O)[O-])o1)c1cc([N+](=O)[O-])cc([N+](=O)[O-])c1O,-28.8% [at 35.3 µM],
CC(O)CN1CCN(CC(=O)[O-])CCN(CC(=O)[O-])CCN(CC(=O)[O-])CC1.[Gd+3] (stereo not given),-3.93% [at 35.3 µM],
CCc1cnc(C2=NC(C)(C(C)C)C(=O)N2)c(C(=O)O)c1 (stereo not given),,inactive
CCOP(=O)(SC(C)CC)N1CCSC1=O (stereo not given),9.1%,
CCCCCCCCn1sccc1=O,,inactive
C1CS1,5.74%,
CC(C)(C)NCC(O)c1cc(Cl)c(N)c(C(F)(F)F)c1 (stereo not given),-3.69% [at 35.3 µM],
Cc1ncc(C[n+]2csc(CCO)c2C)c(N)n1,1.84%,
CCC1CCC(=O)O1 (stereo not given),6.32%,
CC1(C)CC(=O)CC(C)(C)N1[O],-2.24%,
O=C(O)C(Cl)(Cl)Br,-3.23%,
CC1(C)[C@H](C(=O)O[C@H](C#N)c2cccc(Oc3ccccc3)c2)[C@@H]1C=C(Br)Br,,inactive
Nc1ccccc1C(=O)OCCc1ccccc1,,inactive
CN1CC[C@]23c4c5ccc(O)c4O[C@H]2[C@@H](O)CC[C@H]3[C@H]1C5,-0.206%,
C[C@H]1O[C@H](OC2[C@@H](O)[C@@H](O)C(O)[C@H](O)[C@H]2O)[C@@H](N)C[C@@H]1N=C(N)C(=O)O (stereo not given in full),-2.79%,
CC(C)c1ccc(OP(=O)(Oc2ccc(C(C)C)cc2)Oc2ccc(C(C)C)cc2)cc1,,inactive
CCOP(=O)(O)C(N)=O,6.26%,
SCc1ccccc1,1.01%,

SMILES,"activity change, negative = cytotoxicity",outcome
N#CC1(N=NC2(C#N)CCCCC2)CCCCC1,-1.04%,
CC(C)(C)OOC(C)(C)CCC(C)(C)OOC(C)(C)C,0.125%,
CC(C)(C#N)C(C)(C)C#N,-0.42%,
Cc1cnc(C2=NC(C)(C(C)C)C(=O)N2)c(C(=O)O)c1 (stereo not given),-0.424%,
O=C(N[C@H]1CN2CCC1CC2)c1ccc2c(c1)OCCO2,0.217%,
O=C1NC(=O)C(=O)C(=O)N1,-6.43%,
Cc1ccc(N)c(C)c1,,inactive
CCOP(=S)(S)OCC,1%,
CCC[N+](CCC)(CCC)CCC,10.3%,
C=CCOCC1CO1 (stereo not given),-0.452%,
CN1C[C@H](C(=O)N[C@]2(C)O[C@@]3(O)[C@@H]4CCCN4C(=O)[C@H](Cc4ccccc4)N3C2=O)C=C2c3cccc4[nH]cc(c34)C[C@H]21,,inactive
COC(=O)C1(O)c2ccccc2-c2ccccc21,3.83%,
CNC(=O)Oc1cccc(N=CN(C)C)c1,8.65%,
Cc1cccc(C)c1NC1=NCCCS1,-0.633% [at 35.3 µM],
CC(CC(C(N)=O)(c1ccccc1)c1ccccc1)N(C)C (stereo not given),7.31% [at 35.3 µM],
COC1=CC(=O)O[C@@H](/C=C/c2ccc3c(c2)OCO3)C1,-10.3%,
CCOC(=O)C1OC1(C)c1ccccc1 (stereo not given),,inactive
c1ccc2c(c1)-c1cccc3cccc-2c13,,inactive
